PubChem BioAssay AID651845 (Broad Institute, 2012)
Potency and affinity values are given separately. Results filed as inconclusive are left out. Entries that show only a call come without a potency. Active and inactive are the calls of the source.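 The calls were made as follows: active = every replicate test called active, with signal dropping and a potency found within twice the top tested dose; inconclusive = replicate test calls disagree with each other; inactive = all replicate tests inactive, including signal rising.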

Assay: Trypanosoma cruzi replication inhibitors in host cells – cell-based, plate reader, dry powder samples, dose response (AID 651845)

Compound	outcome
CC(C)N1C[C@H](C)[C@@H](CN(C)C(=O)OC(C)(C)C)Oc2c(C(=O)O)cccc2C1=O	inactive
CNC[C@@H]1Oc2c(NC(=O)c3ccncc3)cccc2C(=O)N(C(C)C)C[C@H]1C	inactive
